Active and inactive are the calls of the source.

Assay [1] has as its system Plasmodium falciparum Sir2 (PF13_0152, Sir2A). Put plainly: pfSir2 binders on small-molecule microarrays, primary screen, biochemical, small-molecule microarray, 635 nm fluorescence (AID 1098).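 Note: score merges spot fluorescence intensity with its signal-to-noise ratio.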 The following applies: small-molecule microarray binding, fluorescence 635 nm; higher = more signal.
The nature of assay [2]: small-molecule microarray binders of probe aDKK1, primary screen, biochemical, biotinylated probe, 635/667 nm fluorescence (AID 1099).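 Note: score merges 667nm spot fluorescence with signal to noise across triplicate slides.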 The following applies: higher = more signal.
The nature of assay [3]: small-molecule microarray binders of probe aCHRDL2, primary screen, biochemical, biotinylated probe, 635/667 nm fluorescence (AID 1100). As to conditions: higher = more signal.
Assay [4] is described as follows: splicing luciferase reporter signal modulators, primary screen, spliceosome inhibition project, cell-based, HEK293, splice +/- reporter (AID 1101).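 Note: HEK293 cells carrying a splicing-competent luciferase reporter gene; test concentration not given here.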 The following applies: luminescence, 24 h, higher = more signal, called active from +8 up or from −8 down. For orientation: In a reporter assay the amount or activity of a reporter protein is the signal.
For assay [5], the target named is Fibroblast growth factor 10 (Homo sapiens) (UniProt O15520). Put plainly: FGF10 binders on small-molecule microarrays, primary screen, biochemical, small-molecule microarray, 635 nm fluorescence (AID 1102). The following applies: FGF10 binding, fluorescence 635 nm, higher = more signal.
For assay [6], the system named is glycogen synthase kinase-3 (GSK3A per assay name; protocol says GSK3B). Put plainly: GSK3 binders on small-molecule microarrays, primary screen, biochemical, small-molecule microarray, 635 nm fluorescence, GSK3A (AID 1103). Note: the record names both GSK3A and GSK3B. The following applies: small-molecule microarray binding, fluorescence 635 nm; higher = more signal.
Assay [7] deals with Epidermal growth factor receptor (Homo sapiens) (UniProt P00533). Put plainly: EGFR binders on small-molecule microarrays, primary screen, biochemical, small-molecule microarray, 635 nm fluorescence (AID 1104).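 Note: score merges 667 nm emission intensity with spot signal to noise over triplicate slides.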 The following applies: EGFR binding, higher = more signal.
Assay [8] concerns the target Follistatin-related protein 3 (Homo sapiens) (UniProt O95633). Put plainly: FSTL3 binders on small-molecule microarrays, primary screen, biochemical, small-molecule microarray, 635 nm fluorescence (AID 1105).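 Note: score merges emission near 667 nm and signal to noise per printed spot across three slides.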 As to conditions: FSTL3 binding, higher = more signal.
The target of assay [9] is Dickkopf-related protein 1 (Homo sapiens) (UniProt O94907). Put plainly: DKK1 binders on small-molecule microarrays, primary screen, biochemical, small-molecule microarray, 635 nm fluorescence scan (AID 1106).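 Note: score merges emission near 667 nm with signal to noise over three replicate slides.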 The following applies: DKK1 binding, higher = more signal.
In assay [10] the test system is Inhibin beta A chain (activin A). Put plainly: INHBA (activin A) binders on microarrays, primary screen, biochemical, small-molecule microarray, 635 nm fluorescence scan (AID 1107).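 Note: mouse activin A protein probed at 4.33 µg/mL on printed slides; score merges bound-protein fluorescence near 667 nm with spot signal-to-noise.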 The following applies: small-molecule microarray binding, higher = more signal.
Assay [11] relates to Human papillomavirus type 1a protein E7 (residues 44-93). Put plainly: HPV1a E7 fragment binders on microarrays, primary screen, biochemical, small-molecule microarray, residues 44-93, 635 nm fluorescence (AID 1108).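 Note: E7 fragment applied at 1 µg/mL in TBST for 1 h at 4 C; score combines spot fluorescence with its signal to noise ratio.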 As to conditions: small-molecule microarray binding, fluorescence 635 nm; higher = more signal.
The nature of assay [12]: modulators of HCV replicon luciferase signal, primary screen, HCV replication inhibitor project, Huh7 cells, luciferase reporter (AID 1109).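 Note: huh7 hepatoma cells harbouring a luciferase neomycin HCV replicon reporter; luciferase luminescence as measure of HCV replicon replication; test concentration not given here.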 As to conditions: 48 h, higher = more signal.
The target in assay [13] is Left-right determination factor 2 (Homo sapiens) (UniProt O00292). Put plainly: LEFTY2 binders on small-molecule microarrays, primary screen, biochemical, small-molecule microarray, 635 nm fluorescence scan (AID 1110). As to conditions: LEFTY2 binding, higher = more signal.
For assay [14], the target named is Calmodulin-1 (Homo sapiens) (UniProt P0DP23). Put plainly: CALM1 binders on microarrays, EGTA buffer, profiling panel, biochemical, small-molecule microarray, Cy5-labelled CALM1 (AID 1111).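 Note: labelled calmodulin applied in Tris saline Tween buffer holding calcium plus EGTA and DTT.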 The following applies: Cy5-CALM1 binding fluorescence, higher = more signal.
For assay [15] the target is unchanged. Put plainly: calcium-bound CALM1 binders on microarrays, profiling panel, artefact control for SMM control-protein annotation, biochemical, small-molecule microarray, Cy5-labelled CALM1, plus calcium (AID 1112).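 Note: score merges spot fluorescence with signal to noise from triplicate slides.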 The following applies: Cy5-CALM1 binding fluorescence, higher = more signal.
Assay [16] can be described thus: small-molecule microarray binders of probe aWnt5a, primary screen, biochemical, biotinylated probe, 635/667 nm fluorescence (AID 1113).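 Note: score merges 667 nm fluorescence intensity with signal-to-noise per printed feature.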 As to conditions: higher = more signal.
The nature of assay [17]: small-molecule microarray binders of probe aShh, primary screen, biochemical, biotinylated probe, 635/667 nm fluorescence (AID 1114).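 Note: probe is biotin-labelled aShh protein from a stem cell growth factor screen; measures binding of labelled protein to compounds printed on the slide; score merges feature fluorescence at 667 nm with signal-to-noise.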 The following applies: higher = more signal.
Assay [18] is described as follows: small-molecule microarray binders of probe aNog, primary screen, biochemical, biotinylated probe, 635/667 nm fluorescence (AID 1115).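 Note: probe is biotinylated aNog protein used at 0.15 µg/mL for 1 h at 4 C; z-score combines 667 nm fluorescence of each spot with its signal to noise.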 The following applies: higher = more signal.
The target in assay [19] is Torsin-1A-interacting protein 1 (Homo sapiens) (UniProt Q5JTV8). Put plainly: LAP1 binders from COS7 cell lysate, primary screen, small-molecule microarray, 635/667 nm fluorescence (AID 1116). As to conditions: COS7-hLAP1 lysate binding, 635 nm fluorescence, higher = more signal.
Assay [20] addresses Alpha-bungarotoxin (Bungarus multicinctus) (UniProt P60615). Put plainly: alpha-bungarotoxin binders on microarray, profiling panel, artefact control for SMM control protein annotation, biochemical, small-molecule microarray, Alexa647 label, 635/667 nm fluorescence (AID 1117). As to conditions: alpha-BTX-A647 binding fluorescence, higher = more signal.

Sequence of Alpha-bungarotoxin (Bungarus multicinctus) (P60615 whole entry, looked up): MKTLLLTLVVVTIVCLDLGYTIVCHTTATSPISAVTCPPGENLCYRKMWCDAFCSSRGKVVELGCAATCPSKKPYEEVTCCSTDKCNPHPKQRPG
Sequence of Dickkopf-related protein 1 (Homo sapiens) (O94907 whole entry, looked up): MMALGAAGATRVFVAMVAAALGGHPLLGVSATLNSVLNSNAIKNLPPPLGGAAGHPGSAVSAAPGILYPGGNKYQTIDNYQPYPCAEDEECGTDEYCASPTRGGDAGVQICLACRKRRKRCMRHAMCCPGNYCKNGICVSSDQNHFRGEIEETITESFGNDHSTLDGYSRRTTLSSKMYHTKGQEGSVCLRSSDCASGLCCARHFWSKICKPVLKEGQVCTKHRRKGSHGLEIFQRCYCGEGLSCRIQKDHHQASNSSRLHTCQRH
Sequence of Epidermal growth factor receptor (Homo sapiens) (P00533 whole entry, looked up): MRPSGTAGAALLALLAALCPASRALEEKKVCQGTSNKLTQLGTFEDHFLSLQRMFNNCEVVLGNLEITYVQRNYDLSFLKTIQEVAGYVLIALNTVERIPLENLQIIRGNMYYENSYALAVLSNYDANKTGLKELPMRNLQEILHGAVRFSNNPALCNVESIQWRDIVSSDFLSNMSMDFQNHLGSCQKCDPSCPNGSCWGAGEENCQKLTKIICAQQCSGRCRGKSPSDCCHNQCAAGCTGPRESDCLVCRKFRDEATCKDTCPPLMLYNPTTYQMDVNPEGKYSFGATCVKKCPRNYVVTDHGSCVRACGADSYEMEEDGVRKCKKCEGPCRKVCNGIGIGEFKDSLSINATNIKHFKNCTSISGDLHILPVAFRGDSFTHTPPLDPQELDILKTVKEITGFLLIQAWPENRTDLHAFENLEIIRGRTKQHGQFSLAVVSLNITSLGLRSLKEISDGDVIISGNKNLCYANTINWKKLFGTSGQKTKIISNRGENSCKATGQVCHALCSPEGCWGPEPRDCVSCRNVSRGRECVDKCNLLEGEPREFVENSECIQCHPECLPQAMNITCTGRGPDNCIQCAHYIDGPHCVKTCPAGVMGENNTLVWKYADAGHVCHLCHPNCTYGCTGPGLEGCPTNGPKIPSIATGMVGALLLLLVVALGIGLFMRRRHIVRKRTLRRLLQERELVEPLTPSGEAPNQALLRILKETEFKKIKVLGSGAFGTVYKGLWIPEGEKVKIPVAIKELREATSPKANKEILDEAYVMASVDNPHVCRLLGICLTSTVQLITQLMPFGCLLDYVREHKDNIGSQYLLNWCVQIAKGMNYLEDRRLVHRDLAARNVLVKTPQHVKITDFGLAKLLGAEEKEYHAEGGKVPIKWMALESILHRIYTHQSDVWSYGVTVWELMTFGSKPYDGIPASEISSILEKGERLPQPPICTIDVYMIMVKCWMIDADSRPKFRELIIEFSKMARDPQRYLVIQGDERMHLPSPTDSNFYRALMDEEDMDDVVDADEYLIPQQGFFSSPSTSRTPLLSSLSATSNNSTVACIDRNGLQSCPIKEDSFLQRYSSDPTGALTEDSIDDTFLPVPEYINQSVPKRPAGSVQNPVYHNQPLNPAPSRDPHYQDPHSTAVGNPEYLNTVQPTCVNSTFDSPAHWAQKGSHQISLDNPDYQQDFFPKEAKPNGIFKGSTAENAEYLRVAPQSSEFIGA
Sequence of Follistatin-related protein 3 (Homo sapiens) (O95633 whole entry, looked up): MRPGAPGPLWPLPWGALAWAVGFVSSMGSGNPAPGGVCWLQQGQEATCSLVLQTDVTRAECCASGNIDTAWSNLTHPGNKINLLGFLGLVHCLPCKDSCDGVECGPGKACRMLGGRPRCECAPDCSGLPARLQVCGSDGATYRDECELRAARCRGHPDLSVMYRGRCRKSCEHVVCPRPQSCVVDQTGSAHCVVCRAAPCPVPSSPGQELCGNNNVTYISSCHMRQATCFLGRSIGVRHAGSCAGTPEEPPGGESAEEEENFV
Sequence of Left-right determination factor 2 (Homo sapiens) (O00292 whole entry, looked up): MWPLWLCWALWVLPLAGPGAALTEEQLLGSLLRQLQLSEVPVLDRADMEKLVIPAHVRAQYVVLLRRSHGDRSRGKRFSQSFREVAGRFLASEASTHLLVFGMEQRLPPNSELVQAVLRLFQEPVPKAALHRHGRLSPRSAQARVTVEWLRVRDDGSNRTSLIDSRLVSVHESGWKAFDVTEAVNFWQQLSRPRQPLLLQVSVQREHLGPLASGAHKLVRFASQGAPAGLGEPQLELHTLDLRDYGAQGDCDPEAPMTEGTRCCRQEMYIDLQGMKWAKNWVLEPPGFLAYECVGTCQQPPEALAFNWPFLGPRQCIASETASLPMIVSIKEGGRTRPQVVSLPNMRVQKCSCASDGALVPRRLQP
Sequence of Torsin-1A-interacting protein 1 (Homo sapiens) (Q5JTV8 whole entry, looked up): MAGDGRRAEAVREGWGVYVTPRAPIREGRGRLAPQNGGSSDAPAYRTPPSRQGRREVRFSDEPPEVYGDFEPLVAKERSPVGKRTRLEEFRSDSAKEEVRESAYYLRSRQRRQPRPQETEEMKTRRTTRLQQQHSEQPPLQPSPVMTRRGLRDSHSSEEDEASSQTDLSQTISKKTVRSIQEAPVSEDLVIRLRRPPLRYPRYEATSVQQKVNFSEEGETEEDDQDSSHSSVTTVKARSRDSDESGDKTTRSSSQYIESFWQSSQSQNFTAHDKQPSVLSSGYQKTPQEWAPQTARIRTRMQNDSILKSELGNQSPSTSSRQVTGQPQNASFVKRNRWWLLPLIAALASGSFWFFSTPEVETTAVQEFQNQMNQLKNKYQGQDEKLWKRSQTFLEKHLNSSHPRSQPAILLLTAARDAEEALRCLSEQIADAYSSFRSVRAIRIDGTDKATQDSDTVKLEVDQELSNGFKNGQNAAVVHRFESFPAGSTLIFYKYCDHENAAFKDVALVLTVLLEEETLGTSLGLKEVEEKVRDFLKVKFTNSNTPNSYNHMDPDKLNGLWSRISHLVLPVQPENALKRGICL
Sequence of Fibroblast growth factor 10 (Homo sapiens) (O15520 whole entry, looked up): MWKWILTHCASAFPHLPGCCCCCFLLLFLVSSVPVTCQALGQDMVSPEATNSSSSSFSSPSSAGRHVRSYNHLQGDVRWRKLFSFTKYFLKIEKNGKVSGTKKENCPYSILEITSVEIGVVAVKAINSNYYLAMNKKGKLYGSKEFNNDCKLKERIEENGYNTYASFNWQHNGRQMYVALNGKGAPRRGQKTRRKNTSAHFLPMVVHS

With `CCOC(=O)C[C@H]1[C@H](OC(=O)c2ccc(-c3ccccc3)cc2)[C@@H](NC(=O)c2ccccc2)c2cc(OCCCO)ccc2N1C(=O)c1ccc2ccccc2n1`, the composite z-score in [1] was -0.0092; in assay [2] it was 0.32; in assay [3] it was 0.339; in assay [5], 0.47; in assay [6], 0.538; in [7], -0.0158. Moreover, the composite z-score in assay [8] is 0.309; in assay [9], 0.234; in assay [10], -0.466; in assay [11] it was 1.29; in [13] it was -0.196; in [14], 1.2. The composite z-score was 0.963 in assay [15]; -0.0643 in assay [16]; -0.0011 in assay [17]; 0.176 in assay [18]; 0.629 in [19]; 0.552 in [20]. The z-score in [4] is 0.00513 (inactive); in assay [12], -1.09.

`CC(=O)NCCCC[C@@H]1NC(=O)[C@H]2C[C@@H](C(=O)O)[C@@H](c3ccc(O)cc3)N2C1=O`: the composite z-score in [1] worked out at 1.43; in assay [2], 0.13; in assay [3] it was 0.372; in assay [5], 1.32; in assay [6], 1.34; in [7] it was 1.02. For the same molecule, the composite z-score came to 1.44 in assay [8]; 1.28 in assay [9]; 1.47 in [10]; 1.12 in assay [11]; 1.08 in assay [13]; 0.192 in assay [14]. Besides, the composite z-score in assay [15] was -0.548; in assay [16], 0.0825; in [17] it was 0.108; in assay [18], 0.005; in [19] it was 0.0682; in assay [20] it was 0.626. In addition, the z-score in [4] was -0.177 (inactive); in assay [12], -3.1.

With `COC(=O)C(CC#Cc1ccc2c(c1)[C@]1(C(=O)N2)[C@H](c2ccc(O)cc2)N2[C@H](c3ccccc3)[C@H](c3ccccc3)OC(=O)[C@H]2[C@@H]1C(=O)N1CCN(c2ncccn2)CC1)C(=O)OC`, the composite z-score amounted to 1.69 in assay [1]; 0.534 in assay [2]; 0.508 in assay [3]; 0.621 in assay [5]; 1.03 in assay [6]; 0.116 in assay [7]. For the same molecule, the composite z-score in [8] was 0.655; in assay [9] it was 0.0879; in assay [10] it was 0.126; in [11], 0.584; in assay [13], -0.0195; in assay [14], 1.1. In addition, the composite z-score in assay [15] is -0.0671; in assay [16], -0.0748; in [17], -0.0143; in assay [18], 0.36; in assay [19] it was 0.683; in assay [20] it was 2.4. The z-score in assay [4] is -0.84 (inactive); in assay [12], -0.305.

`CC(C)(C)OC(=O)CC[C@@]1(C(=O)N2CCCCC2)N=C(c2ccc(OCCCO)cc2)O[C@@H]1c1ccccc1`: the composite z-score is 1.74 in [1]; 0.555 in assay [2]; 0.452 in assay [3]; 1.46 in [5]; 1.3 in assay [6]; 0.197 in assay [7]. Besides, the composite z-score in [8] is 0.858; in assay [9], -0.219; in [10] it was 0.6; in [11], 1.44; in [13], 0.0209; in assay [14] it was 1.72. In addition, the composite z-score in [15] was -0.0506; in assay [16] it was 0.168; in assay [17] it was 0.476; in assay [18] it was 0.414; in [19] it was 0.774; in [20], 0.873. In addition, the z-score was 0.0826 (inactive) in [4] and -1.49 in assay [12].

Take `CCN(CC)c1ccc(N2CC=CC34O[C@@H]5/C=C\CCC(C)OC(=O)C5[C@H]3C(=O)N(CCCCCO)[C@@H]4C2=O)cc1` (stereo not given in full): the composite z-score in assay [1] is -1.01; in assay [2] it was -0.0549; in [3], 0.288; in assay [5], -0.976; in assay [6], -1.02; in assay [7], -0.518. Also, the composite z-score is -0.669 in [8]; -0.555 in [9]; 0.306 in [10]; -2.06 in assay [11]; -1.5 in [13]; -0.407 in assay [14]. Also, the composite z-score in [15] is 0.381; in [16] it was -0.0346; in assay [17], -0.253; in assay [18], -0.234; in assay [19], -1.59; in [20], -0.324. Also, the z-score was 0.292 (inactive) in [4] and 0.008 in assay [12].

The record behind these values is PubChem BioAssay.
